Shown are actives, neighbours in structure and some others; about 2.8% of the full set was active somewhere.
Six1-Eya2 blk – qHTS Assay for Inhibitors of the Six1/Eya2 Interaction. Homeobox protein SIX1 (Homo sapiens) + Protein phosphatase EYA2 (Homo sapiens), …. AlphaScreen GST-Six1/His-Eya2 binding, biochemical; stronger effect = lower value. activity change, % (no concentration beside the values). 360,000 compounds, 0.56% hits. AID 651725, 2012; in the data active = activity change below about -65%; inconclusive = mostly about -30% to -63%; also: % is scaled to controls: 0 for no effect and ±100 for the full control effect
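Homogeneous AlphaScreen proximity assay pairing GST-Six1 with His-tagged Eya2 (added as 5X mix: 250 nM and 500 nM) in 50 mM Tris pH 8.0, 300 mM NaCl, 1 mM TCEP. Glutathione donor and nickel acceptor beads; 1 h, 37 °C, dark.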
ATXN2 expr inh – Primary qHTS for Inhibitors of ATXN expression; HEK-293 ATXN2-luciferase reporter, luminescence, 24 h; Potency, µM (highest dose often 57 µM), for the others: at the highest dose activity change, negative = inhibition, usual class: inhibitors; 360,000 compounds, 0.72% hits; AID 1745845, 2022; also: potency is read from the fitted curve at half-maximal effect; % is scaled to controls: 0 for no effect and ±100 for the full control effect; nearly all actives have a fitted effect of over 55% in size
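qHTS (up to 57 uM final) was run with 24 h compound exposure of reporter cells at 37 °C. Each well was multiplexed: SteadyGlo luminescence measured ATXN2-luciferase expression after a fluorogenic Gly-Phe-AFC viability readout (25 uM final).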
HepG2 tox – qHTS for Inhibitors of TGF-b: Cytotox Counterscreen; HepG2 CAGA-GFP viability, ATP luminescence, 18 h; 410,000 compounds, 0.76% hits; Potency, µM (doses to about 46.1 µM), for inactives: top-dose activity change, negative = cytotoxicity, hits mostly cytotoxic; also: potency is read from the fitted curve at half-maximal effect
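CellTiter-Glo luminescence gave cytotoxicity after 18 hours at 37 degrees C. The cells were HepG2 CAGA-GFP in 1% FBS DMEM, stimulated with 500 pg/mL TGF-beta after compound addition. %Activity was normalised to no-cell wells (complete cell-killing) and DMSO (no toxicity), and curves were fitted and classified.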
ATXN viability – Viability Counterscreen for Primary qHTS for Inhibitors of ATXN expression | 400,000 compounds, 0.49% hits | S2 cells (HEK-293 line with an ATXN2-luciferase reporter) viability, CellTiter-Fluor protease fluorescence, 24 h | AID 651635, 2014 | Potency, µM (series often up to 56.7 µM), most hits filed as cytotoxic; also: potency is read from the fitted curve at half-maximal effect; nearly all actives have a fitted effect of over 40% in size
TGFb SMAD3 inh – qHTS for Inhibitors of TGF-b | HepG2 CAGA-GFP TGF-b/SMAD3 reporter, GFP fluorescence, 18 h; TGF-beta stimulated, 500 pg/mL final | Potency, µM (top dose mostly 46.1 µM), for the others: at the top dose activity, negative = inhibition, usual class: inhibitors | 410,000 compounds, 1.2% hits; also: potency is read from the fitted curve at half-maximal effect; % is scaled to controls: 0 for no effect and ±100 for the full control effect; nearly all actives have a fitted effect of over 65% in size
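Cell-based qHTS in HEPG2 carrying a CAGA-GFP Smad reporter; compounds added before 500 pg/mL final TGF-beta, 18 h incubation at 37 degrees C, GFP fluorescence quantified per cell by imaging cytometry.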
CtBP-E1A inh – qHTS Assay for Inhibitors of the CtBP/E1A Interaction. CtBP / adenovirus E1A interaction (AlphaScreen). AlphaScreen GST-E1A/His-CtBP binding, 1536-well; stronger effect = lower value. activity change, % (test concentration not listed). 340,000 compounds, 0.49% hits. AID 651724, 2012; in the data active = activity change below about -65%; inconclusive = mostly about -30% to -63%; also: % is scaled to controls: 0 for no effect and ±100 for the full control effect
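In 5 uL wells, 23 nL compound meets equimolar GST-E1A and His-CtBP (5X stock 125 nM each) for 2 h, 37 °C. Beads (5X, 50 ug/mL) then 1 h, 37 °C, dark.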
Starred values were filed as active, the others as inactive; i = inactive; u = inconclusive; x = no result given; ! = not confirmed by another sample. Unless noted, calls follow the shape of the dose curve; as a rule, active = well fitted curve in the direction sought with a large enough effect; inconclusive = small, poorly fitted or top-dose-only effect, or another doubt; inactive = no such curve, though single readings can be large; an effect the other way counts as inactive or inconclusive.

SMILES | Six1-Eya2 blk | ATXN2 expr inh | HepG2 tox | ATXN viability | TGFb SMAD3 inh | CtBP-E1A inh
CCCc1ccc(S(=O)(=O)N2CCN(C(C)C(=O)NCc3ccccc3)CC2)cc1 (configuration not stated) | 5 | -7% | -16% | i | 0% | 5
O=S(=O)(c1ccccc1)c1nnn2c1nc(NCc1ccc(F)cc1)c1sccc12 | x | 12% | -2% | i | 4% | x
COc1cc(OC)c(OC)cc1CN1CCOc2ccc(CN3CCN(C(C)=O)CC3)cc2C1 | x | x | x | i | x | x
COc1ccc(C(=O)C=CNNC(=O)c2ccc(Cl)cc2)cc1 | -8 | u | -31% | u | 13µM* | 0
CCOC(=O)c1c(C)nn(-c2ccc(NC(=O)c3cccs3)cc2)c1C | -3 | 28µM* | -19% | i | -12% | -3
COc1ccc(Cc2cc(NCc3ccccc3)c3ncn(C(C)C)c3c2)cc1 | u | -8% | 11µM* | u | u | u
Cc1ccnc2c1ccc1c(C)ccnc12 | -92* | 5.3µM* | 16µM* | x | 4.5µM* | -92*
COc1ccc(C(=O)Oc2c(Sc3ccc(C)cc3)c(C)nn2C(C)(C)C)c(OC)c1 | x | -13% | -69% | i | u | x
O=C1C2C(c3ccccc3)CC=CC2[C@H](c2ccc(C(F)(F)F)cc2)N1Cc1ccccc1 (some centres not stated) | -2 | u | -33% | x | u | x
Cc1c(C(=O)NCC2CC2)sc2ncnc(NCCN3CCCCC3)c12 | x | x | x | i | x | x
Cc1ccc(OC(=O)c2oc3ccc(F)cc3c2C)c(C)c1 | 64 | u | 6% | 18µM* | -5% | 40
COc1ccc(CN2CCCC(n3cc(C(=O)NC4CCCC4)nn3)C2)c(O)c1 (configuration not stated) | x | x | x | i | x | x
CCOC(=O)c1c(C)[nH]c(C(=O)OCC(=O)Nc2sccc2C(N)=O)c1C | -6 | u | -39% | 13µM* | -13% | -5
COc1ccc2cc(C(=O)N/N=C/c3cc(OC)c(OC)c(OC)c3)[nH]c2c1 | u | -17% | 8% | i | -11% | u
O=C(c1ccccc1)n1nc(-c2ccco2)nc1NCc1ccccc1Cl | x | 19% | -1% | i | 5% | x
Fc1ccc(-c2nc3ccc(Cl)cn3c2Cc2ccccc2C(F)(F)F)cc1 | 10 | 68% | -42% | i | 13µM* | -11
Cc1ccc(S(=O)(=O)n2cc(-c3ccccc3)c(N)n2)cc1 | 17 | -5% | 10% | i | -21% | 32
CCC(C)(C)NC(=O)Cn1c(=O)ccc2cc(S(=O)(=O)N3CCC(C)CC3)ccc21 | x | -16% | -20% | i | u | x
C[C@@H](O)[C@H]1C(=O)N2C(C(=O)OCOC(=O)C(C)(C)C)=C(SC3CN(C4=NCCS4)C3)[C@H](C)[C@H]12 | x | -4% | x | x | x | x
CCOC(=O)CN[C@@H](C(=O)N1CC[C@H]1C(=O)NCc1ccc(/C(N)=N/O)cc1)C1CCCCC1 | x | x | x | i | x | x
CCc1ccc(C(=O)Nc2nc3ccccc3[nH]2)cc1 | -1 | 5µM* | -62% | i | -13% | -8
COc1cccc(CNC(=O)c2cc(-c3ccc(Cl)cc3)n[nH]2)c1 | x | x | -46% | x | u | x
COc1cc(-c2cc(OC)c3c(C)oc(C)c3c(=O)c2)ccc1OC(=O)c1cccc(C)c1 | x | x | 1% | x | 0% | x
O=C(NN=c1c(=O)c2ccccc2c1=O)c1ccccc1 | -3 | -15% | 16µM* | i | 11µM* | 6
Oc1cc(NCCN2CCOCC2)cc2cccnc12 | x | 32µM* | -94% | u | u | x
SMILES | Six1-Eya2 blk | ATXN2 expr inh | HepG2 tox | ATXN viability | TGFb SMAD3 inh | CtBP-E1A inh
O=C(O)c1ccccc1N=Nc1c(O)[nH]c2ccc([N+](=O)[O-])cc12 | -72* | 18% | 7% | i | 0% | -85*
NC(Cc1ccc(C(F)(F)F)cc1)c1csc(Nc2ccc(C(=O)c3ccccc3)cc2)n1 (configuration not stated) | -2 | 32µM* | 22µM* | i | u | u
CCC(C)c1c(N)n(S(=O)(=O)c2ccc(C)cc2)oc1=O (configuration not stated) | -77* | 1% | -23% | i | 2% | u
CCOc1ccccc1CNC(=O)Cn1nc(C)c2c(C)n(-c3ccc(C)cc3)nc2c1=O | 0 | x | -44% | u | 5µM* | x
Nc1ccc(C(=O)OCc2nc3ccccc3[nH]2)cc1 | -3 | 13% | 3% | i | -8% | 2
CCCC(=O)NNc1c2ccccc2nc2ccccc12 | -11 | -2% | -20% | i | -5% | -13
Cn1c(SCc2ccccc2)nccc1=O | 1 | 6% | 2% | i | 16% | 12
CCOC(=O)c1ccc2ncc(-c3ccccc3)nc2c1 | 8 | 67% | 2.5µM* | i | 2% | 4
O=[N+]([O-])c1ccc(/C=N/NC2=NS(=O)(=O)c3ccccc32)cc1 | 1 | 11% | 0% | i | -7% | -5
CC/C(=N\NC(=O)OC)c1ccc(OC(F)F)cc1 | 7 | -20% | 10µM* | i | 3% | -3
CCOC(=O)CSc1nc2sc(C)c(C)c2c(=O)[nH]1 | -2 | 6% | -3% | i | 0% | -2
CCOC(=O)[C@@H](C)N(C(=O)OC(C)(C)C)S(=O)(=O)N(Cc1ccccc1)[C@H](C(=O)OC)C(C)C | 6 | -8% | -31% | u | 10µM*! | 5
Cc1ccc(-c2[nH]ncc2/C=N/n2c(COc3ccccc3)nc3ccccc3c2=O)cc1 | -1 | u | 14µM* | x | 10µM* | -1
CO[C@H]1/C=C\O[C@@]2(C)Oc3c(C)c(O)c4c(O)c(c5c(nc6cc(C)ccn65)c4c3C2=O)NC(=O)C(C)=CC=C[C@H](C)[C@H](O)[C@@H](C)[C@@H](O)[C@@H](C)[C@H](OC(C)=O)[C@H]1C | x | -10% | x | x | x | x
Cc1nc2ccccc2c(=O)n1/N=C/c1cc(Br)ccc1O | u | u | -17% | u | -14% | -65*
C[C@H](CO)N1C[C@H](C)[C@H](CN(C)Cc2ccc(Oc3ccccc3)cc2)Oc2ccc(NC(=O)Nc3cccc4ccccc34)cc2CC1=O | -13 | 7% | -18% | i | u | -10
